OD600 absorbance data for 20 compounds are collected here from PubChem BioAssay AID1053175 (ICCB-Longwood Screening Facility, Harvard Medical School, 2014).

Molecules are shown by their SMILES. In all, about 330,000 compounds went through this assay and about 700 (0.21%) were called active. For the sample, actives were picked, then their nearest neighbours and some compounds at random. A number with no mark means an inactive call.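 The calls were made as follows: active = OD600 absorbance below the run mean of sample wells minus 3.6 SD, in any replicate (cut at about 0.56 in these data); inactive = the rest.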

The assay in a line: antibacterial activity against Escherichia coli – OD600, primary screen (AID 1053175). To be noted: Escherichia coli growth, OD600, 23 h; hits give low values.
With `Nc1nonc1C(=O)NN=Cc1ccc([N+](=O)[O-])o1`, the OD600 absorbance was 0.449 (active).

With `O=C1NC(=O)N(c2ccccc2)C(=O)/C1=C/c1ccc([N+](=O)[O-])s1`, the OD600 absorbance was 0.531.

Turning to `COC(=O)C1=C(c2cccc(OC)c2OC)CC2CCC1N2C(=O)N1CCOCC1` (stereo not given), the OD600 absorbance was 0.685. In the case of `CNC(=O)Nc1ccc(C(=O)NN=CC23CC[C@@H](O)CC2(O)CC[C@@H]2[C@@H]3CCC3(C)C(C4=CC(=O)OC4)CCC23O)cc1` (stereo not given in full), the OD600 absorbance is 0.72.

With `Oc1ccc(C=NNP(=S)(c2ccccc2)c2ccccc2)cc1O`, the OD600 absorbance was 0.685. As for `COC(=O)C1=C(c2ccc(S(C)(=O)=O)cc2)CC2CCC1N2C(=O)NCc1ccc(F)cc1` (stereo not given), the OD600 absorbance was 0.701. Turning to `CCCCCCCCCCCCn1ccc(=N)cc1`, the OD600 absorbance was 0.07 (active).

As for `COC(=O)C1=C(c2ccc(OC(F)(F)F)cc2)CC2CCC1N2C(=O)NC1CC1` (stereo not given), the OD600 absorbance was 0.688.

Take `COCCNC(=O)N1C2CCC1C(C(=O)OC)=C(c1ccc(OC(F)(F)F)cc1)C2` (stereo not given): the OD600 absorbance was 0.679. On to `COc1cccc(N2C(=O)NC(=O)/C(=C\c3ccc([N+](=O)[O-])s3)C2=O)c1`, for which the OD600 absorbance is 0.482 (active). In the case of `C=C1C(=O)OC2CC(C)C3C=CC(=O)[C@@]3(C)C(O)C12` (stereo not given in full), the OD600 absorbance was 0.625. Turning to `C[C@]12CCC3c4ccc(O)c(O)c4CCC3C1CCC2O` (stereo not given in full), the OD600 absorbance was 0.667. Turning to `Cc1ccc(-n2c(-c3ccc([N+](=O)[O-])cc3)nc3ccccc3c2=O)cc1`, the OD600 absorbance was 0.718. The result for `COC(=O)C1=C(c2ccc(F)cc2OCc2ccccc2)CC2CCC1N2C(=O)NCc1ccco1` (stereo not given) reads 0.626; that for `CCN(CC)c1ccc([N+](=O)[O-])c2cccnc12`, 0.662; that for `CC12CCC3C(CCC4CC(=NO)CCC43C)C1CCC2O` (stereo not given), 0.701. With `O=[N+]([O-])c1cnc2ccc3ccccc3c2c1`, the OD600 absorbance is 0.447 (active). The result for `COc1ccc(N2C(=O)/C(=C/c3ccco3)C(=O)NC2=S)cc1` reads 0.67; that for `CN1CCN(N=Cc2c[nH]c3ccccc23)CC1`, 0.702; that for `COc1ccc(-n2c(C=C3C(=O)Nc4ccccc43)nc3ccccc3c2=O)cc1`, 0.706.
